According to ChEMBL document CHEMBL3988442, “University of Dundee, Small-Polar-MMV Screening Library” (2021):
Among all 69,000 compounds or so, about 950 (1.4%) showed an effect of 50% or more. What follows is part of a selection rich in strong results, with near analogues and random picks from the rest.

Tested on: Mycobacterium tuberculosis
Assay: Cornell M. t heat shock assay; also: in the data most compounds retested in dose-response had high values
Format: functional, organism-based
Parameters: dose or concentration left out as unconfirmed

In order of falling “Percent Effect” value:
1. COCC(=O)N1CCCC1c1cccc(Nc2ncc(C)s2)n1 (stereo unspecified)  102.5%
2. Cc1nnc(NC(=O)CN2CCCC(c3ccn[nH]3)C2)s1 (stereo unspecified)  101.7%
3. CNC(=O)c1cccc(CNC(C)c2ccc(F)cc2N(C)C)c1 (stereo unspecified)  101.5%
4. CCNC(=O)c1cn2cc(-c3ccccc3Cl)n(CC3CC3)c(=O)c2n1  99.63%
5. COc1ccc(F)c(CN2CCCC3(CCN(C4CCOCC4)C3)C2)c1 (stereo unspecified)  99.36%
6. O=C(CN1CCCC(c2ccn[nH]2)C1)Nc1nncs1 (stereo unspecified)  98.23%
7. CN(CC(=O)N(C)C1CCCCC1)Cc1nc2ccccc2c(=O)[nH]1  97.32%
8. CC(C)(C)c1n[nH]cc1CNCC1CCN(C2CC2)C1.Cl (stereo unspecified)  85.37%
9. CC(C)N1CCC(CNCc2c[nH]nc2C(C)(C)C)C1 (stereo unspecified)  82.49%
10. CC1(C)CC(=O)N(CC(=O)Nc2ccon2)c2ccccc21  77.91%
11. CCN(CC)S(=O)(=O)N1CCCC1c1cccc(Nc2ncc(C)s2)n1 (stereo unspecified)  70.89%
12. CC(C)n1c2ccccc2c2c1cc(C(=O)O)n2C(=O)N(C)C  64.45%
13. Cc1nc(C2CCCN2Cc2cc(Cl)c3c(c2)OCCO3)no1 (stereo unspecified)  57.05%
14. COCCNc1nc2c(c(NCCc3cccs3)n1)CCNCC2  55.02%
15. CC(C)(C)c1nc(CNC2CCCN(c3cccnn3)C2)no1 (stereo unspecified)  53.11%
16. CCn1cc(NC(=O)CN2C(=O)CC(C)(C)c3ccccc32)cn1  52.7%
17. CN1CCOC(CNCc2csc(C3CCCC3)n2)C1 (stereo unspecified)  51.17%
18. CN(Cc1nc2ccccc2c(=O)[nH]1)C1CC(=O)N(C2CC2)C1=O (stereo unspecified)  51.11%
19. CCN1CCC(CNCc2c[nH]nc2C(C)(C)C)C1.Cl (stereo unspecified)  48.77%
20. Cc1nc(C2CCCN2Cc2cc(Cl)c3c(c2)OCCCO3)no1 (stereo unspecified)  45.55%
21. CNC(=O)COC1COC2(CCN(Cc3ccncc3F)CC2)C1.O=C(O)C(F)(F)F (stereo unspecified)  44.76%
22. CN(Cc1nc2ccccc2c(=O)[nH]1)C[C@@H]1CCCN2CCCC[C@H]12  44.63%
23. CC(C)c1nnc(N2C[C@@H]3CC[C@H](C2)N(Cc2ccccc2)C3)s1  34.82%
24. CSCCC(O)C(=O)N1CCN(Cc2cccc(Cl)c2)CC1 (stereo unspecified)  31.13%
25. COc1nn(C)c2c1CCCN(C(=O)c1cccc(C)n1)C2.O=C(O)C(F)(F)F  26.28%
26. CCS(=O)(=O)N1CCC2(CCCN(Cc3cc(OC)ccc3F)C2)C1 (stereo unspecified)  24.11%
27. Cc1nc(C2CCCN2Cc2cc(Cl)c3c(c2)OCO3)no1 (stereo unspecified)  23.975%
28. CN(C)C(=O)c1cn2cc(-c3ccccc3Cl)n(CC3CC3)c(=O)c2n1  22.72%
29. CC(C)n1c2ccccc2c2c1cc(C(=O)NCCO)n2C(=O)N(C)C  20.51%
30. O=C(NC1CCC1)[C@H]1C[C@@H]2CN(CC3CC3)C[C@H]1O2.O=C(O)C(F)(F)F  18.28%
31. CCN1C(=O)CC(N(C)Cc2nc3ccccc3c(=O)[nH]2)C1=O (stereo unspecified)  16.93%
32. CN1C(=O)CC(N(C)Cc2nc3ccccc3c(=O)[nH]2)C1=O (stereo unspecified)  15.14%
33. CC(=O)Nc1c(C)noc1/C=C\c1ccc(C)c(S(=O)(=O)NC2CC2)c1  14.26%
34. Cn1c(C2CC2)nc2c1CCN(CC(=O)Nc1nncs1)C2  13.67%
35. CNC(=O)c1cn2cc(-c3ccccc3Cl)n(CC3CC3)c(=O)c2n1  12.71%
36. Cc1ccnc(N2CCCC(c3noc(C(C)C)n3)C2)n1 (stereo unspecified)  12.21%
37. Cc1nc(C)n(CC2CCCN(CC(=O)Nc3nncs3)C2)n1 (stereo unspecified)  11.86%
38. CC(C)n1c2ccccc2c2c1cc(C(=O)N(C)C)n2C(=O)N(C)C  11.26%
39. c1csc(CCNc2nc(-c3ccncc3)nc3c2CCNCC3)c1  10.45%
40. O=C(O)C(F)(F)F.O=S(=O)(C1CC1)N1CCCn2cnc(COc3cccnc3)c2C1  9.967%
41. CCOc1ccccc1CNC(=O)Cn1ccc2c(C)nn(C)c2c1=O  9.293%
42. CN(Cc1cn2c(n1)CN(c1ncc(F)cn1)CC2)Cc1ccco1.O=C(O)C(F)(F)F.O=C(O)C(F)(F)F  8.494%
43. COc1ccc(CC(=O)N2CCN(c3nccn3C)CC2)cc1.Cl  6.481%
44. Cc1ccoc1C(=O)N1CC[C@@H]2CN(C3CCOCC3)CCO[C@@H]2C1.O=C(O)C(F)(F)F  6.269%
45. Cc1cc(NC(=O)CN2C(=O)CC(C)(C)c3ccccc32)no1  6.008%
46. COc1ccc(CN2C[C@@H](N(C)Cc3ccco3)[C@H]3OCCC[C@H]32)cc1.O=C(O)C(F)(F)F.O=C(O)C(F)(F)F  2.974%
47. O=C(N[C@H]1CN(Cc2ccsc2)[C@@H]2CCCO[C@H]12)C1CC1.O=C(O)C(F)(F)F  2.811%
48. CSc1nc(N)c2c(n1)N=C1COC(O)=C1C2c1cccc(Cl)c1 (stereo unspecified)  2.564%
49. CCn1ccc(NC(=O)CN2C(=O)CC(C)(C)c3ccccc32)n1  2.312%
50. Fc1ccc(CN[C@@H]2COC[C@H]2c2ccc(F)cc2)cc1.O=C(O)CC(O)(CC(=O)O)C(=O)O  2.118%
51. Cc1nnc(NC(=O)CN2CCCC(Cn3cncn3)C2)s1 (stereo unspecified)  2.027%
52. Cl.Cn1nc(C2CCN(C(=O)CCN3CCOCC3)CC2)c2cccnc21  0.9946%
53. CC(O)CN1CCC(CNCc2c[nH]nc2C(C)(C)C)CC1 (stereo unspecified)  0.7064%
54. COc1cccc(CN2CCC3(CCN(C(=O)[C@H]4CCCO4)CC3)C2)c1.O=C(O)C(F)(F)F  -2.359%
55. Cc1cccc(NC(=O)CN2C(=O)CC(C)(C)c3ccccc32)n1  -2.777%
56. O=C(Cc1ccccc1)N1CCCC2(COCCN(CC3CC3)C2)C1.O=C(O)C(F)(F)F (stereo unspecified)  -3.666%
57. CCc1nnc(Nc2cccc(C3CCN(S(=O)(=O)N(C)C)CC3)n2)s1  -4.928%
58. CN(CC(=O)N(C)C1CCCCC1)Cc1nc2c(cnn2C)c(=O)[nH]1  -5.559%
59. Cc1cc(N2CCN(Cc3cn(C)nc3C)CC2)cc(C2CCNC2)n1.Cl (stereo unspecified)  -5.922%
60. Cc1cnc(Nc2cccc(C3CCCN3C(=O)CO)n2)s1 (stereo unspecified)  -6.272%
61. CCN(CC)S(=O)(=O)N1CC[C@H](c2ccccc2)[C@H]2NCCCC[C@H]21.Cl  -6.669%
62. COc1cccc(OCCNCc2ccccc2)c1.O=C(O)C(=O)O  -6.728%
63. Cc1nc(CNCC2CN(C)CCO2)cs1 (stereo unspecified)  -7.018%
64. CC(C)(C)c1n[nH]cc1CNCC1CCN(CC(F)(F)F)C1.Cl (stereo unspecified)  -7.348%
65. Cc1cccc(C2CCCN2S(=O)(=O)N(C)C)n1 (stereo unspecified)  -7.65%
66. COCCN1CCC(CNCc2c[nH]nc2C(C)(C)C)CC1  -7.94%
67. CCC(CN1CCCCC1)NC(=O)C1(c2ccc(F)cc2)CC1.O=C(O)CC(O)(CC(=O)O)C(=O)O (stereo unspecified)  -8.056%
68. COCCNc1nc2c(c(NCc3ccncc3)n1)CCNCC2  -8.417%
69. Cc1ccc(C(=O)N2CCn3c(COCC4CC4)cnc3C2C)nc1.O=C(O)C(F)(F)F (stereo unspecified)  -9.703%
70. COCCN1CCC2(CC1)CN(C(=O)N(C)C)c1ccc(C)cc12.O=C(O)C(F)(F)F  -10.15%
71. Cc1nc(Nc2nnc(C)s2)cc(C2CCCN2C2CCCC2)n1 (stereo unspecified)  -11.05%
72. CC(C)c1nc(CNC2CCCN(c3cccnn3)C2)no1 (stereo unspecified)  -11.29%
73. CC(C)N1Cc2c(C(=O)N3CCOCC3)nn(C)c2C1.O=C(O)C(F)(F)F.O=C(O)C(F)(F)F  -12.04%
74. CN(C)c1nccc(N2CCO[C@H]3CN(Cc4nccn4C)C[C@H]32)n1.O=C(O)C(F)(F)F  -13.16%
75. CNC(=O)c1cccc(CNC(C)c2cc(Cl)ccc2OC)c1 (stereo unspecified)  -13.72%
76. CC(=O)Nc1nc(-c2ccccc2)c[nH]1  -15.03%
77. CCn1ccc(NC(=O)CN2C(=O)C(C)(C)c3ccccc32)n1  -16.77%
78. COCC(=O)N1CCCCC1c1ccnc(Nc2ncc(C)s2)n1 (stereo unspecified)  -16.88%
79. CN1CCOC(CNCc2csc(C3CCCCC3)n2)C1 (stereo unspecified)  -18.06%
80. COc1ccc(F)c(CN2CCCC3(CCN(S(C)(=O)=O)C3)C2)c1 (stereo unspecified)  -18.53%
81. CNC(=O)c1cccc(CNC(C)c2cc(C)ccc2OC(F)F)c1 (stereo unspecified)  -18.66%
82. Cc1nc(CNC2CCCN(c3cccnn3)C2)no1 (stereo unspecified)  -18.97%
83. Cl.Nc1ncc(-c2csc(NC(=O)C[C@H]3COCCN3)n2)cn1  -19.35%
84. CCc1ccc(CN2CCCn3c(nc(Cn4ccnc4)cc3=O)C2)o1.O=C(O)C(F)(F)F.O=C(O)C(F)(F)F  -19.48%
85. Cn1ccc(C(=O)N2C[C@@H]3OCCN(c4ncccn4)[C@@H]3C2)n1.O=C(O)C(F)(F)F  -20%
86. Cc1cccc(CN2CC3(CCN(C(=O)N(C)C)CC3)OCC2=O)n1.O=C(O)C(F)(F)F  -24.23%
87. COc1ccc(CN2Cc3nnn(C)c3C(COCCN(C)C)C2)cc1.O=C(O)C(F)(F)F.O=C(O)C(F)(F)F (stereo unspecified)  -24.51%
88. CCN1CCC2(CC1)CC(NCc1cccs1)c1ccccc1O2.O=C(O)C(F)(F)F.O=C(O)C(F)(F)F (stereo unspecified)  -24.55%
89. Cc1nc(C)n(CC2CCCN(CC(=O)Nc3nnc(C)s3)C2)n1 (stereo unspecified)  -28.96%
90. Cc1cnc(N2Cc3nccn3CC(Cn3ncccc3=O)C2)nc1.O=C(O)C(F)(F)F (stereo unspecified)  -35.14%
91. Cc1ccc(N2CC[C@H]3O[C@H](C(=O)NCc4ccco4)CC[C@H]32)nn1.O=C(O)C(F)(F)F  -36.19%
